Whole data set: some 4,500 sequences, median “log2 normalized fluorescence” near -0.34, cut for the highest 2% near 3.3. The entries come from a sample that favours the highest values as a whole.

MAX:MAX (p21), sequence (P61244 other isoform, or with tags, fused parts or gaps): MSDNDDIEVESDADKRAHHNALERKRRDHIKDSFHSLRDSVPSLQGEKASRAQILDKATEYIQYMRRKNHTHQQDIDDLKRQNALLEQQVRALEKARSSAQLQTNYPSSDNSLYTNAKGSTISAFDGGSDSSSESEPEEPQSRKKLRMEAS

This experiment deals with MAX:MAX (p21) (human, UniProt P61244-2 1-151). Kind of experiment: protein-binding microarray (anti-MAX antibody); PBM: 15 mM Tris-HCl pH 7.5, 100 mM KCl, 0.075% NP40, 7.5 mM beta-mercaptoethanol, 375 ng/ul BSA, 8 ng/ul poly(dA-dT):(dA-dT), 550 ng complex, 60 min, room tempe; high values mean tight binding. Conditions: protein: recombinant; tags: 6xHis; chain copies: 2; label: 3' end of printed strand (linker) attached to glass slide; dsDNA, one strand shown. Put shortly:
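Recombinant His-tagged human MYC:MAX or MAX:MAX dimers (550 ng, expressed in E. coli) were incubated for 60 min at room temperature in Tris-KCl buffer, pH 7.5, with NP40, BSA and poly(dA-dT) competitor. The custom Agilent glass array held ~5000 unique 12-nt sequences, each spotted in triplicate and made double-stranded by primer extension. Bound protein was detected with anti-MAX and secondary antibodies and scanned at 543 nm. Binding is reported as log2 normalized fluorescence.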
In the case of “CCGGCTGATCGTGTGTATTAATAGCTAAGATTACTATATCGACG”, the binding signal is 1.12 log2 normalized fluorescence. The figure for “CCGGCGGCCACGTGGTATTAATAGCTAAGATTACTATATCGACG” is 3.16 log2 normalized fluorescence. On to “CCGGCATTCACGTGGTATTAATAGCTAAGATTACTATATCGACG”, for which the binding signal was 3.26 log2 normalized fluorescence.

For the sequence “CCGGCTGGCACGTGGGATTAATAGCTAAGATTACTATATCGACG”, the binding signal was 3.64 log2 normalized fluorescence.

Regarding “CCGGCTGACACGTGTCTTTAATAGCTAAGATTACTATATCGACG”, the binding signal was 3.41 log2 normalized fluorescence.

Regarding “CCGGCCCCCACGTGGTATTAATAGCTAAGATTACTATATCGACG”, the binding signal was 3.4 log2 normalized fluorescence. With “CCGGCTCTTACGTGGTATTAATAGCTAAGATTACTATATCGACG” the figure was 0.802 log2 normalized fluorescence. With “CCGGCACGCACGTGGTATTAATAGCTAAGATTACTATATCGACG” the figure was 3.29 log2 normalized fluorescence; with “CCGGCGCCCACGTGGTATTAATAGCTAAGATTACTATATCGACG”, 3.43 log2 normalized fluorescence; with “CCGGCTGAGATCACGTATTAATAGCTAAGATTACTATATCGACG”, 0.425 log2 normalized fluorescence. With “CCGGCTGACACTACGTATTAATAGCTAAGATTACTATATCGACG” the figure was -0.11 log2 normalized fluorescence. As for “CCGGCATACACGTGGTATTAATAGCTAAGATTACTATATCGACG”, the binding signal is 3.25 log2 normalized fluorescence. With “CCGGCTGACACGTAGAGTTAATAGCTAAGATTACTATATCGACG” the figure was 0.996 log2 normalized fluorescence; with “CCGGCTGACCGTGTGTATTAATAGCTAAGATTACTATATCGACG”, 1.49 log2 normalized fluorescence.

For the sequence “CCGGCTGGCACGTGGTGTTAATAGCTAAGATTACTATATCGACG”, the binding signal was 3.4 log2 normalized fluorescence. Take “CCGGCTGACTCAAGGTATTAATAGCTAAGATTACTATATCGACG”: the binding signal was 0.208 log2 normalized fluorescence. The figure for “CCGGCTGACCCATGGTATTAATAGCTAAGATTACTATATCGACG” is 2.08 log2 normalized fluorescence. In the case of “CCGGCTAACGCGTGGTATTAATAGCTAAGATTACTATATCGACG”, the binding signal is 3.26 log2 normalized fluorescence. The figure for “CCGGCCGACACGTGGTATTAATAGCTAAGATTACTATATCGACG” is 3.12 log2 normalized fluorescence; for “CCGGCTGCCATGTGGTTTTAATAGCTAAGATTACTATATCGACG” it is 3.15 log2 normalized fluorescence. The figure for “CCGGCTGACATGTGGTTTTAATAGCTAAGATTACTATATCGACG” is 2.98 log2 normalized fluorescence.

Take “CCGGCTGACACGTGCCATTAATAGCTAAGATTACTATATCGACG”: the binding signal is 3 log2 normalized fluorescence. For “CCGGCTGAAGAGTGGTATTAATAGCTAAGATTACTATATCGACG”, the binding signal was 0.0783 log2 normalized fluorescence. With “CCGGCTCCGACGTGGTATTAATAGCTAAGATTACTATATCGACG” the figure was 2.2 log2 normalized fluorescence.

Turning to “CCGGCTGCCACGAGGAATTAATAGCTAAGATTACTATATCGACG”, the binding signal is 3.34 log2 normalized fluorescence. The figure for “CCGGCTGATTCGATGTATTAATAGCTAAGATTACTATATCGACG” is -0.732 log2 normalized fluorescence; for “CCGGCTGACGGACGGTATTAATAGCTAAGATTACTATATCGACG” it is -0.374 log2 normalized fluorescence. With “CCGGCTGACACGTGGGGTTAATAGCTAAGATTACTATATCGACG” the figure was 3.36 log2 normalized fluorescence; with “CCGGCTGACTCGTGCTATTAATAGCTAAGATTACTATATCGACG”, 3.13 log2 normalized fluorescence. The figure for “CCGGCTGCCACGTGCTTTTAATAGCTAAGATTACTATATCGACG” is 3.14 log2 normalized fluorescence. In the case of “CCGGCTGAGAGCCTGTATTAATAGCTAAGATTACTATATCGACG”, the binding signal was -0.287 log2 normalized fluorescence. With “CCGGCTGACACGTGCTTTTAATAGCTAAGATTACTATATCGACG”, the binding signal is 3.34 log2 normalized fluorescence.

With “CCGGCTGACACGTCGAATTAATAGCTAAGATTACTATATCGACG”, the binding signal was 1.45 log2 normalized fluorescence.

For the sequence “CCGGCTGACCCGTGGTATTAATAGCTAAGATTACTATATCGACG”, the binding signal is 2.38 log2 normalized fluorescence.

On to “CCGGCTTACACGTGGGATTAATAGCTAAGATTACTATATCGACG”, for which the binding signal is 3.12 log2 normalized fluorescence. “CCGGCTGACACGTATCATTAATAGCTAAGATTACTATATCGACG”: the binding signal was 1.42 log2 normalized fluorescence. With “CCGGCCACCACGTGGTATTAATAGCTAAGATTACTATATCGACG” the figure was 3.24 log2 normalized fluorescence. For “CCGGCTTACACATGGTATTAATAGCTAAGATTACTATATCGACG”, the binding signal was 3.16 log2 normalized fluorescence. With “CCGGCTCCCACCTGGTATTAATAGCTAAGATTACTATATCGACG” the figure was 2.61 log2 normalized fluorescence; with “CCGGCTTAATCGTGGTATTAATAGCTAAGATTACTATATCGACG”, 1.43 log2 normalized fluorescence; with “CCGGCTGAACCGGCGTATTAATAGCTAAGATTACTATATCGACG”, -0.299 log2 normalized fluorescence. The figure for “CCGGCTGATGGTCTGTATTAATAGCTAAGATTACTATATCGACG” is 0.348 log2 normalized fluorescence; for “CCGGCTGAGCACAAGTATTAATAGCTAAGATTACTATATCGACG” it is 0.993 log2 normalized fluorescence; for “CCGGCGCTCACGTGGTATTAATAGCTAAGATTACTATATCGACG” it is 3.34 log2 normalized fluorescence. As to “CCGGCTGACCCAACGTATTAATAGCTAAGATTACTATATCGACG”, the binding signal is -0.297 log2 normalized fluorescence. The figure for “CCGGCTGACCTGATGTATTAATAGCTAAGATTACTATATCGACG” is 0.381 log2 normalized fluorescence. With “CCGGCTACTACGTGGTATTAATAGCTAAGATTACTATATCGACG” the figure was 1.83 log2 normalized fluorescence. Regarding “CCGGCTGACCATCTGTATTAATAGCTAAGATTACTATATCGACG”, the binding signal was 1.1 log2 normalized fluorescence. With “CCGGCCTACACGTGGTGTTAATAGCTAAGATTACTATATCGACG” the figure was 3.19 log2 normalized fluorescence; with “CCGGCTCATACGTGGAATTAATAGCTAAGATTACTATATCGACG”, 1.28 log2 normalized fluorescence. The figure for “CCGGCTACTATGCCATGTTAATAGCTAAGATTACTATATCGACG” is 0.457 log2 normalized fluorescence; for “CCGGCTGACACGTAACATTAATAGCTAAGATTACTATATCGACG” it is 1.37 log2 normalized fluorescence. “CCGGCCAACACGTTGTATTAATAGCTAAGATTACTATATCGACG”: the binding signal was 3.07 log2 normalized fluorescence.

The values above are taken from PMC5515408, “Sequence-specific DNA binding by MYC/MAX to low-affinity non-E-box motifs”.
